This is an account of results in PubChem BioAssay AID651692 (Broad Institute, 2012).

This test in a line: MDA-MB-231 cell growth inhibition, dose response, cytotoxicity control for RAD54 inhibitor project, CellTiter-Glo luminescence, cherry-pick (AID 651692;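 further: more negative values mean stronger loss of viable cell signal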). (In general: In ATP-based viability assays light output follows the ATP content of the culture.)

Structures are written as SMILES. Potency and affinity values are given separately. Activity calls are given as the source filed them.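 How the source made its calls: active means fitted half-maximal concentration for loss of cell signal no higher than twice the top valid tested concentration; inconclusive means flat curve at 30 to 70% inhibition, or poor fit; inactive means flat within 30%, signal rise, or potency above limit.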

As for `CCCCN(CC)CCCNC(=S)Nc1ccc2nc(N3CCN(CC)CC3)cc(C)c2c1`, the molecule was called inactive. On to `CC(=O)Nc1cc(-c2ccc(N3CCN(C)CC3)cc2)cn2c(-c3ccc(S(C)(=O)=O)cc3)cnc12`, for which the outcome was inactive.

With `COc1cccc2sc3ccc(NCCC4CCCN4C)cc3c(=O)c12` (configuration not stated), the result was inactive. Regarding `CN(C)CCCN(C(=O)c1ccc([N+](=O)[O-])o1)c1nc2cc3c(cc2s1)OCO3`, the molecule was classed as inactive. `Oc1ccc(CCNc2c3ccccc3nc3ccccc23)cc1O`: the molecule was called inactive. Turning to `Nc1cc2ccncc2c2ccccc12`, the molecule was classed as inactive. Consider `CCN(CC)Cc1cc(Nc2ccnc3cc(Cl)ccc23)ccc1O`, for which the result was inactive. The value for `Cn1c2ccccc2c(=O)c2cc(NCCCN3CCOCC3)ccc21` was “inactive”. `COc1ccc(N2C(=O)CSC23CCCCC3)cc1`: the result was inactive. Regarding `COc1cc2nc(N(C)C)nc(N)c2cc1OC`, the molecule was classed as inactive. For the molecule `O=C(NN1CCOCC1)c1cc(-c2ccc(Cl)c(Cl)c2)nc2ccccc12`, the molecule was classed as inactive. As for `COc1ccccc1NC(=O)CNC(=O)c1ccccc1`, the molecule was called inactive.

For `Cc1[nH]ccc2c1[nH]c1cc(=O)ccc12`, the molecule was called inactive. Turning to `COc1cc2nc(N3CCNCC3)nc(N)c2cc1OC`, the molecule was called inactive.

`OCCN1CCN(c2nc(-c3ccccc3O)nc3ccccc23)CC1`: the molecule was called inactive. As to `COC(=O)c1c(NC(=O)c2ccc([N+](=O)[O-])o2)sc2c1CCN(C(C)C)C2`, the molecule was called inactive.

As for `COc1ccc2cc3cc(C(=O)NCCCN4CCC(C)CC4)oc3nc2c1`, the outcome was inactive. On to `CCCCN(CC)CCCNC(=O)c1cc2c(-c3ccc(OC)c(OC)c3)nn(C)c2s1`, for which the molecule was called inactive.

With `COc1cccc(-c2cc(NC=O)c3ncc(-c4cccc(C(=O)NCCN(C)C)c4)n3c2)c1`, the outcome was inactive.

As to `Cc1ccc(-c2nc(N3CCN(C)CC3)c3ccccc3n2)cc1`, the outcome was inactive. As for `COCCCNCCC(CCC(C)C)c1ccc2c(c1)OCO2` (configuration not stated), the call was inactive. The value for `Cc1ccnc(Nc2nc(-c3sc(C)nc3C)cs2)c1` was “inactive”. As to `CN1CCN(CCCNC(=O)c2cc3c(=O)oc4ccccc4c3s2)CC1`, the molecule was classed as inactive.

On to `CC(N)c1csc(Nc2nncc3ccccc23)n1` (configuration not stated), for which the molecule was called inactive. Under `CCN1CCN(c2cc(C)c3cc(NC(=S)N4CCCC(C)C4)ccc3n2)CC1` (configuration not stated) stands “inactive”.

`CCN(CC)CCNc1nc2cc(OC)c(OC)cc2c2nc(-c3ccccc3)nn12`: the result was inactive.

With `CCN(CC)CC(=O)Nc1cccc2c1C(=O)c1ccccc1C2=O`, the result was inactive. The value for `NNC(=O)c1oc2nc(-c3cccs3)cc(-c3ccco3)c2c1N` was “inactive”. As for `Oc1ccc(Nc2nc(N3CCCC3)c3ccccc3n2)cc1`, the molecule was called inactive. The value for `COc1ccc(Nc2cc(C)nc3ccc(OC)cc23)cc1` was “inactive”; that for `CN(C)CCNC(=O)c1cccc(-c2cnc3c(NC=O)cc(-c4cccs4)cn23)c1` was “inactive”.

Take `CCN(CC)CCNc1ccc(CO)c2sc3ccccc3c(=O)c12`: the molecule was called inactive.

For the molecule `COc1ccc2c(c1)c1ncn(CCN3CCCCC3)c(=O)c1n2C`, the result was inactive. With `c1cncc(Nc2c3ccccc3nc3ccccc23)c1`, the outcome was inactive.

`CN1CCN(c2nc(-c3cccc([N+](=O)[O-])c3)nc3ccccc23)CC1`: the molecule was classed as inactive.

Turning to `CCOC(=O)c1cnc2c(C)cc(C)cc2c1NCCCN1CCOCC1`, the call was inactive. Under `CCCCN(CC)CCNC(=S)Nc1ccc2nc(N3CCN(C)CC3)cc(C)c2c1` stands “inactive”. For `O=C(Nc1cccc(Cl)c1)c1cc(S(=O)(=O)N2CCOCC2)cs1`, the molecule was called inactive. With `COc1ccc2cc3cc(C(=O)NCCCN4CCOCC4)oc3nc2c1`, the outcome was inactive. Regarding `O=S(=O)(c1ccc(-c2nnc(SCc3ccccc3)o2)cc1)N1CCCC1`, the result was inactive. For the molecule `CN1CCCC1CCNc1ccc2c(=O)c3ccccc3oc2c1` (configuration not stated), the outcome was inactive.

For the molecule `CN(C)CCCNc1nc2cc(-c3cccc(Cl)c3)sc2c(=O)n1C`, the molecule was called inactive. With `Cc1ccc(-c2nc(C(=O)NCCCN(C)C)cc3c2[nH]c2ccccc23)cc1`, the molecule was called inactive. As to `C=CCc1ccccc1OCC(O)CN1CCN(CCN2C(=O)c3cccc4cccc(c34)C2=O)CC1` (configuration not stated), the call was inactive. Regarding `CCN(CC)CCNc1cccc2sc3ccccc3c(=O)c12`, the molecule was classed as inactive. Regarding `CCOC(=O)c1c(NC(=O)c2ccc(S(=O)(=O)N3CCOCC3)cc2)sc2c1CCN(C(C)C)C2`, the result was inactive. `Cc1ccc2oc(=O)c3cc(C(=O)NCCCN4CCN(C)CC4)sc3c2c1`: the result was inactive. Regarding `COc1ccc(C)c2sc(N(CCN(C)C)C(=O)c3ccc4ccccc4c3)nc12`, the call was inactive. With `Cc1ccc2nc3c(cc(C(=O)NCCN4CCOCC4)c(=N)n3CCCN3CCOCC3)c(=O)n2c1`, the call was inactive. Consider `COc1ccc(-c2nn(C)c3sc(C(=O)NCCN(C)C)cc23)cc1OC`, for which the call was inactive. The value for `OCCN1CCN(c2ncnc3c2sc2nc(N4CCOCC4)c4c(c23)CCC4)CC1` was “inactive”; that for `Cc1c(Cl)ccc(S(=O)(=O)NCCCn2ccnc2)c1Cl` was “inactive”; that for `CN(C)CCNC(=O)c1cccc(-c2cnc3c(NC=O)cc(-c4ccccc4F)cn23)c1` was “inactive”. Regarding `CC(=O)Nc1cc(-c2cccc(C(=O)NCCN(C)C)c2)cn2c(-c3ccc(S(C)(=O)=O)cc3)cnc12`, the result was inactive. Take `CCN(CC)CCCNC(=O)c1cc2c(=O)[nH]c3ccc(C)cc3c2s1`: the call was inactive. In the case of `CC(C)N1CCc2c(sc(NC(=O)c3ccc(C(=O)c4ccccc4)cc3)c2C(N)=O)C1`, the call was inactive. On to `Cc1nc2ccccc2c2oc(C(=O)NCCN3CCN(C)CC3)cc12`, for which the molecule was classed as inactive.

As for `CCc1ccc2nc3nc(C)cc(C)c3c(N)c2c1`, the result was inactive. `CCN(CC)CCn1c2ccc(F)cc2c2nc(C)sc21`: the outcome was inactive. Take `Cn1c(NCCN2CCCC2)nc2cc(-c3ccccc3)sc2c1=O`: the outcome was inactive. Under `CCNCCNC(=O)c1c(O)c2cccc3c2n(c1=O)CCC3` stands “inactive”; under `Cc1cccc(-c2nc(NCCCN(C)C)c3ccccc3n2)c1`, “inactive”.

As for `c1ccc2c(c1)oc1c(Nc3ccc(CN4CCOCC4)cc3)ncnc12`, the molecule was classed as inactive. For `CCN(CC)CCNC(=S)Nc1ccc2nc(N3CCN(CC)CC3)cc(C)c2c1`, the molecule was classed as inactive. For `COc1ccc(Nc2c3ccccc3nc3ccccc23)cc1`, the result was inactive. Consider `CC1CCc2sc3nc(N4CCN(CCO)CC4)n4ncnc4c3c2C1` (configuration not stated), for which the molecule was called inactive. `CCN1CCN(c2cc(C)c3cc(NC(=S)N4CCC5(CC4)OCCO5)ccc3n2)CC1`: the molecule was classed as inactive. Under `CCOc1cc2nc(-c3ccc(OC)c(OC)c3)nc(NCCCN3CCOCC3)c2cc1OC` stands “inactive”. Consider `CCN(CC)CCCNc1nc2cc(OC)c(OC)cc2c2nc(-c3cccnc3)nn12`, for which the call was inactive.

Consider `CN1CCN(CCCNC(=O)c2cc3c(-c4ccc(Cl)cc4)nn(C)c3s2)CC1`, for which the call was inactive. The value for `CCN(CC)CCOc1c(Br)ccc2c1sc1nc3n(c(=O)c12)CCC3` was “inactive”; that for `COc1cccc2c1-c1c(O)cccc1C2=O` was “inactive”.

Take `O=C(NCCCN1CCCC1)c1cc2c(Cl)nc3ccccc3c2s1`: the call was inactive. For `CCOC(=O)c1cnc2ccc(OCC)cc2c1NCCCN1CCOCC1`, the call was inactive. With `COc1ccc(Cc2c(-c3ccc(OC)c(OC)c3)nc3c(C)cc(Br)cn23)c(C)c1`, the molecule was classed as inactive.

Turning to `CCOCCCNC(=S)Nc1ccc2nc(N3CCCC3)cc(C)c2c1`, the outcome was inactive. In the case of `CN(C)CCCNc1nc2cc(-c3ccc(C(=O)N4CCN(C)CC4)cc3)sc2c(=O)n1C`, the result was inactive. Under `CN(C)C(CNC(=O)CCCN1C(=O)c2cccc3cccc(c23)C1=O)c1ccccc1` (configuration not stated) stands “inactive”; under `CN(C)CCNc1cc(-c2ccncc2)nc2ccccc12`, “inactive”. Regarding `O=c1c2ccccc2sc2ccc(NCCCN3CCOCC3)cc12`, the molecule was classed as inactive. The value for `Cc1nc2ccccc2c2oc(C(=O)NCCCN3CCC(C)CC3)cc12` was “inactive”; that for `CCN(CC)CCCNC(=O)C1CCN(c2ncnc3c2sc2cccc(F)c23)CC1` was “inactive”; that for `CN1CCc2[nH]c3ccc(C(=O)NN)cc3c2C1` was “inactive”. Turning to `CN(C)CCN(C(=O)CN1C(=O)c2ccccc2C1=O)c1nc2cc3c(cc2s1)OCO3`, the molecule was called inactive. As for `COc1ccc(-c2nc(C(=O)NCCCN3CCOCC3)cc3c2[nH]c2ccccc23)cc1OC`, the result was inactive.

Regarding `CC1CCCN(CCCNC(=O)c2cc3c(Cl)nc4ccccc4c3s2)C1` (configuration not stated), the call was inactive.

For the molecule `Cc1nc2ccccc2c2oc(C(=O)N3CCC(N4CCCCC4)CC3)cc12`, the call was inactive. `COc1ccccc1NC(=O)Cn1nnc2sc3c(c2c1=O)CC(C)(C)OC3`: the molecule was classed as inactive. The value for `CCN1CCN(c2ccc(Nc3ccnc4ccccc34)cc2)CC1` was “inactive”. As to `C(=C/c1nccc2c1[nH]c1ccccc12)/c1ccc2c(c1)OCO2`, the call was inactive. Consider `Cc1cc(Nc2ccc3c(c2)OCCO3)c2cccc(C)c2n1`, for which the molecule was classed as inactive.

Consider `CC1CCCCN1CCNC(=O)c1cc2c(=O)n(C)c3ccccc3c2n1C` (configuration not stated), for which the molecule was called inactive. For `CCN(CC)CCCNc1nc2ccccc2c2nc(-c3ccncc3)nn12`, the result was inactive. Under `COc1cccc(-c2nc(N3CCN(Cc4ccccc4)CC3)c3ccccc3n2)c1O` stands “inactive”; under `CCN1CCN(CCCNC(=O)c2cc3c(=O)oc4ccc(C)cc4c3s2)CC1`, “inactive”; under `CCN(CC)CCNC(=O)c1cc2c(=O)n(C)c3ccccc3c2n1C`, “inactive”.

Regarding `Cc1ccc2nc(Cl)c3cc(C(=O)NCCCN4CCCC4)sc3c2c1`, the molecule was called inactive. With `CCN1CCN(CCCNC(=O)c2cc3cc4ccc(OC)cc4nc3o2)CC1`, the outcome was inactive. Turning to `Cc1cc(C)c2c(c1)c1nnc(SCCN3CCCCC3)nc1n2C`, the result was inactive.

`CCn1c(=N)c(C(=O)NC)cc2c(=O)n3cccc(C)c3nc21`: the result was inactive. For `CCC(=O)N(Cc1cc2cc(OC)ccc2[nH]c1=O)c1cc(C)ccc1C`, the molecule was classed as inactive. On to `Nc1c(C(=O)NCCN2CCOCC2)c2nc3ccccc3nc2n1-c1ccccc1`, for which the molecule was classed as inactive. As for `CN1CCN(c2ccc(CNC(=O)C3Cc4c(-c5ccc(Cl)cc5)ccnc4O3)cc2)CC1` (configuration not stated), the molecule was called inactive. Regarding `COc1ccc2nc3cc(Cl)ccc3c(Nc3cc(CN4CCCC4)c(O)c(CN4CCCC4)c3)c2n1`, the outcome was inactive.

Consider `CN1CCC[C@H]1CCNc1ccc2c(=O)c3ccccc3n(C)c2c1`, for which the molecule was classed as inactive.

In the case of `CCN1CCN(C(=S)Nc2ccc3nc(N4CCN(CC)CC4)cc(C)c3c2)CC1`, the outcome was inactive. With `CN(C)CCCN1C(=O)c2cccc3cccc(c23)C1=O`, the molecule was called inactive.
